{"source": "PubChem BioAssay AID485276", "about": "(Southern Research Specialized Biocontainment Screening …, 2010)", "assay": "SV40 cytopathic effect inhibition and cytotoxicity, confirmation, BSC cells, set 3 (AID 485276)", "note": "Results with a measured potency or affinity are listed apart. Calls of active or inactive are those of the source. The rule behind the calls is not given here."}
{"molecule": "Oc1ccc(Cc2ccc(O)cc2)cc1", "values": [{"measurement": "outcome", "value": "inactive"}]}
